PubChem BioAssay
For some assays here: Measured potencies and affinities stand elsewhere. Calls of active or inactive are those of the source. Unless noted, how the calls were made is not given here.

Assays:
[1] = antimalarial activity against Dd2 strain (AID 2302;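 active means growth inhibition above 50% at the single 2 µM test dose, taken to imply half-maximal potency below 2 µM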;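 further: 0% = DMSO untreated growth and 100% = chloroquine plus artemisinin killed control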); conditions: P. falciparum Dd2 in RBCs, LDH growth readout, 72 h; at 2 µM; stronger effect = higher value
[2] = human hepatoma cell viability loss – ATP luminescence, cytotoxicity control for P. falciparum antimalarial project, primary screen (AID 2303;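 active means inhibition above 50%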;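 further: 0% = DMSO wells and 100% = digitonin-killed cells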); conditions: HepG2 viability, 24-48 h, at 10 µM, stronger effect = higher value
[3] = molecular target: L-lactate dehydrogenase (Plasmodium falciparum (isolate CDC / Honduras)) (UniProt Q27743); test: PfLDH activity inhibition – cell lysate, 3D7 strain, counter-screen for P. falciparum growth inhibition project (AID 2304);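 further: 0% = vehicle and 100% = reference inhibitor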; conditions: P. falciparum 3D7 crude extract, LDH APAD/NBT absorbance; at 2 µM; stronger effect = higher value
[4] = inhibition of 3D7 malaria parasite growth – strain 3D7 (AID 2306);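 further: 0% = DMSO wells and 100% = chloroquine plus artemisinin control wells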; conditions: P. falciparum 3D7 erythrocytic growth, LDH absorbance, 72 h; at 2 µM; stronger effect = higher value
[5] = molecular target: Calcium-dependent protein kinase 1 (Plasmodium falciparum (isolate 3D7)) (UniProt P62344); test: PfCDPK1 kinase inhibitors, biochemical, TCAMS library (AID 1159585; cut-off not given, nearly all actives have IC50 up to about 0.98 µM;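 further: inhibitors leave more ATP so luminescence rises with inhibition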); conditions: recombinant PfCDPK1, Kinase-Glo ATP depletion luminescence
[6] = molecular target: Plasmodium falciparum protein kinase 6 (PK6, PF3D7_1337100) (UniProt Q8IDW1); test: PfPK6 kinase inhibitors, biochemical, TCAMS library (AID 1159586); conditions: recombinant PfPK6, Kinase-Glo ATP depletion luminescence
[7] = molecular target: Protein kinase 7 (PK7), Plasmodium falciparum 3D7 (PF3D7_0213400) (UniProt Q7YTF7); test: inhibition of Plasmodium PK7 catalytic activity – biochemical, TCAMS antimalarial set, Kinase-Glo luminescence (AID 1159587); conditions: recombinant PfPK7, Kinase-Glo ATP depletion luminescence
[8] = molecular target: Calcium-dependent protein kinase 4 (Plasmodium falciparum (isolate 3D7)) (UniProt Q8IBS5); test: PfCDPK4 kinase inhibitors, biochemical, TCAMS library (AID 1159588; cut-off not given, nearly all actives have IC50 up to about 0.91 µM); conditions: recombinant PfCDPK4, Kinase-Glo ATP depletion luminescence
Chain of Calcium-dependent protein kinase 4 (Plasmodium falciparum (isolate 3D7)) (Q8IBS5 whole entry, looked up): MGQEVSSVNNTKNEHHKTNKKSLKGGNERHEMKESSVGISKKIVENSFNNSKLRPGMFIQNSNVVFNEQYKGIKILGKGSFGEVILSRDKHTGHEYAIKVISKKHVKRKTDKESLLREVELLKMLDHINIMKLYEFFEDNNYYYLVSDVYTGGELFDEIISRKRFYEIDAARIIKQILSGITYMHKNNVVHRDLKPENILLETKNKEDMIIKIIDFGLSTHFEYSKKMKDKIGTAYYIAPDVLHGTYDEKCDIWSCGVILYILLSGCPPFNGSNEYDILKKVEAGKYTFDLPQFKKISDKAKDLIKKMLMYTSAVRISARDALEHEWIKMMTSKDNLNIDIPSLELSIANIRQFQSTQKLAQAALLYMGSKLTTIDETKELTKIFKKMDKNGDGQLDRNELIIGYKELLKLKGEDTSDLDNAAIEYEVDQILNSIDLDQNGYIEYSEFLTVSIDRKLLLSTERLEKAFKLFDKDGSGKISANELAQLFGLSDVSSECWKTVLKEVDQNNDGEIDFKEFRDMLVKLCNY

Chain of L-lactate dehydrogenase (Plasmodium falciparum (isolate CDC / Honduras)) (Q27743 whole entry, looked up): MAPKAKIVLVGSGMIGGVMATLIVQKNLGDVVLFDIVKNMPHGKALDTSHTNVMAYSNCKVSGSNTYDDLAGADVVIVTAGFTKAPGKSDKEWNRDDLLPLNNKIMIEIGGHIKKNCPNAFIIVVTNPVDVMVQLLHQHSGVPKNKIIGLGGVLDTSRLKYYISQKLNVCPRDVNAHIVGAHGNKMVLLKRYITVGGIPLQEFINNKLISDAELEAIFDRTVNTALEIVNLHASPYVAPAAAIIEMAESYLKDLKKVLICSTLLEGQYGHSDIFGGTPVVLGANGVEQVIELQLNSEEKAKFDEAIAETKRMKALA
Chain of Plasmodium falciparum protein kinase 6 (PK6, PF3D7_1337100) (Q8IDW1 1-305): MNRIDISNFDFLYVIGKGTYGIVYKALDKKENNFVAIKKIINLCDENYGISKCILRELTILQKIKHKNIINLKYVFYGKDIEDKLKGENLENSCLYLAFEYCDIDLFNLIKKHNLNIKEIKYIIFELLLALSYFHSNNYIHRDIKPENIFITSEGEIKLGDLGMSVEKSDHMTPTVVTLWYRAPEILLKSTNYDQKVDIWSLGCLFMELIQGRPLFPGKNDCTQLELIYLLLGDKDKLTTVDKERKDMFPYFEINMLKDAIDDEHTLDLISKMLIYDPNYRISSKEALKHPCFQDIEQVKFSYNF
Chain of Protein kinase 7 (PK7), Plasmodium falciparum 3D7 (PF3D7_0213400) (Q7YTF7 1-343): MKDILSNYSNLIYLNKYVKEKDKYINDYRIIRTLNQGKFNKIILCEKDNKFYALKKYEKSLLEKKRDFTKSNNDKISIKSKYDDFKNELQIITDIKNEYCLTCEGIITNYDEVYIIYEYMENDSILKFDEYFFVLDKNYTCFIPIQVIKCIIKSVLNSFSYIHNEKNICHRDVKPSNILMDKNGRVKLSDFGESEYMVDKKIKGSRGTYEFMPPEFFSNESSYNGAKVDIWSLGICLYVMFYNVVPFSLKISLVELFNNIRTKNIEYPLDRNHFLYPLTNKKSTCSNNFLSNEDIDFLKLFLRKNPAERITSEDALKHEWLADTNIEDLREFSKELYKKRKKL
Chain of Calcium-dependent protein kinase 1 (Plasmodium falciparum (isolate 3D7)) (P62344 whole entry, looked up): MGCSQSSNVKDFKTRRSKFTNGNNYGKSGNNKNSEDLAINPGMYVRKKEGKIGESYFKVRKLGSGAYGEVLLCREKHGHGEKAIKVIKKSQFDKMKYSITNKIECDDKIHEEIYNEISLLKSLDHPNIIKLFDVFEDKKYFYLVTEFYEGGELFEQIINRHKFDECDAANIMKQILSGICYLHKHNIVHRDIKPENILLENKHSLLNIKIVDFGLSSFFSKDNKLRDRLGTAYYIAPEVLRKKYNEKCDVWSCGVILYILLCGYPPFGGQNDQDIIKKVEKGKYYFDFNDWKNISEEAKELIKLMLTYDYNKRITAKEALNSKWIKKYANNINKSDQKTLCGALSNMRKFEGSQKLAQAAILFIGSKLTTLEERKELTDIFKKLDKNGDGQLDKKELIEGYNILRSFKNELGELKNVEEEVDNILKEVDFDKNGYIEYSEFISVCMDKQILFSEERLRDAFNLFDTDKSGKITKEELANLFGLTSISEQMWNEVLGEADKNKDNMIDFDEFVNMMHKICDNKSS

CN1CCN(CC2(Nc3nccc(NCCc4cn(C)c5ccccc45)n3)CCCCC2)CC1
inactive: growth inhibition [1] 41% | inhibition [3] 2% | outcome [5] | outcome [6] | outcome [7] | outcome [8]
active: inhibition [2] 67% | growth inhibition [4] 91%

NC(=NCCCCC1CCCCC1)c1cccc(C(N)=NCCCCC2CCCCC2)n1
inactive: growth inhibition [1] 19% | inhibition [3] 3% | outcome [5] | outcome [6] | outcome [7] | outcome [8]
active: inhibition [2] 99% | growth inhibition [4] 100%

CCOc1cc(CC)ccc1C1CCN(CCN2CCC(NC(=O)c3ccc(-c4ccc(C(C)=O)cc4)cc3)CC2)CC1
active: growth inhibition [4] 100%
inactive: growth inhibition [1] 8% | inhibition [2] 25% | inhibition [3] -1% | outcome [5] | outcome [6] | outcome [7] | outcome [8]

CCc1cn2c3c(cc(C(=O)N[C@@H](Cc4ccccc4)[C@H](O)CNCc4ccc(C)cc4)cc13)N(C)S(=O)(=O)CC2
inactive: inhibition [2] -4% | inhibition [3] 5% | outcome [5] | outcome [6] | outcome [7] | outcome [8]
active: growth inhibition [1] 98% | growth inhibition [4] 99%

COc1ccc(Nc2nc(C)cc(NC3CCCC3)n2)cc1
active: growth inhibition [1] 59% | growth inhibition [4] 98%
inactive: inhibition [2] 34% | inhibition [3] 0% | outcome [5] | outcome [6] | outcome [7] | outcome [8]

Clc1ccc(CCNCCCCCCNCCc2ccc3c(c2)OCO3)cc1
inactive: growth inhibition [1] 11% | inhibition [2] 23% | inhibition [3] 7% | outcome [5] | outcome [6] | outcome [7] | outcome [8]
active: growth inhibition [4] 91%

O=c1cc(NCCCNC2CCOc3c(I)cc(Cl)cc32)[nH]c2ccccc12 (stereo not given)
inactive: growth inhibition [1] 48% | inhibition [2] -10% | inhibition [3] -1% | outcome [5] | outcome [6] | outcome [7] | outcome [8]
active: growth inhibition [4] 96%

Cc1cnc(C(=O)Nc2ccc3c(c2)CCCN(Cc2c[nH]c4cnccc24)C3)cn1
inactive: growth inhibition [1] 20% | inhibition [2] 0% | inhibition [3] -3% | outcome [5] | outcome [6] | outcome [7] | outcome [8]
active: growth inhibition [4] 92%

NC(N)=NC(=O)Nc1cc(Br)c(Cl)c(Br)c1
inactive: inhibition [2] 0% | inhibition [3] 4% | outcome [5] | outcome [6] | outcome [7] | outcome [8]
active: growth inhibition [1] 83% | growth inhibition [4] 101%

COc1ccccc1CCNc1nc(C)cc(NCCC(=O)NCCOc2ccccc2)n1
active: growth inhibition [4] 85%
inactive: growth inhibition [1] 14% | inhibition [2] 11% | inhibition [3] -3% | outcome [5] | outcome [6] | outcome [7] | outcome [8]

O=C(Nc1ccc(Cn2ncc(N3CCCNCC3)c(Cl)c2=O)cc1)Nc1cccc(SC(F)(F)F)c1
active: growth inhibition [4] 92%
inactive: growth inhibition [1] 33% | inhibition [2] 12% | inhibition [3] 4% | outcome [5] | outcome [6] | outcome [7] | outcome [8]

Cc1nc(C)n(CC(=O)Nc2cccc(-c3cccc(-c4nc5ccc(C(F)(F)F)cc5[nH]4)c3)c2)n1
inactive: inhibition [3] -6% | outcome [5] | outcome [6] | outcome [7] | outcome [8]
active: growth inhibition [1] 96% | inhibition [2] 62% | growth inhibition [4] 100%

CCOCCCNc1sc(S(=O)(=O)c2ccccc2)nc1S(=O)(=O)c1ccc(C)cc1
active: growth inhibition [1] 87% | growth inhibition [4] 96%
inactive: inhibition [2] -8% | inhibition [3] 1% | outcome [5] | outcome [6] | outcome [7] | outcome [8]

COc1ccc2nccc([C@@H](O)CN3CCC(NCc4cc5ccccc5[nH]c4=O)CC3)c2c1
inactive: growth inhibition [1] -3% | inhibition [2] -6% | inhibition [3] 3% | outcome [5] | outcome [6] | outcome [7] | outcome [8]
active: growth inhibition [4] 97%

O=C(C=Cc1ccc(Cl)c(Cl)c1)NCCCCCN1CCCC(CCCNS(=O)(=O)c2ccc(Br)cc2)C1 (stereo not given)
active: growth inhibition [4] 88%
inactive: growth inhibition [1] 5% | inhibition [2] 43% | inhibition [3] -2% | outcome [5] | outcome [6] | outcome [7] | outcome [8]

COc1ccc(CNCc2ccc(-c3ccc(-c4nc5c(C)cccc5[nH]4)s3)cc2)cc1
inactive: inhibition [3] 3% | outcome [5] | outcome [6] | outcome [7] | outcome [8]
active: growth inhibition [1] 89% | inhibition [2] 54% | growth inhibition [4] 100%

Cc1sc(CNCCCNc2cc(=O)c3ccccc3[nH]2)cc1Br
inactive: inhibition [2] 12% | inhibition [3] -3% | outcome [5] | outcome [6] | outcome [7] | outcome [8]
active: growth inhibition [1] 83% | growth inhibition [4] 100%

O=C(Nc1ccc(Br)c(C(F)(F)F)c1)c1cccc([N+](=O)[O-])c1
inactive: growth inhibition [1] 3% | inhibition [2] 24% | inhibition [3] -7% | outcome [5] | outcome [6] | outcome [7] | outcome [8]
active: growth inhibition [4] 94%

O=c1cc(NCCCNCc2ccc(C(F)(F)F)c(F)c2)[nH]c2ccccc12
active: growth inhibition [4] 93%
inactive: growth inhibition [1] 26% | inhibition [2] 5% | inhibition [3] 4% | outcome [5] | outcome [6] | outcome [7] | outcome [8]

COc1ccc2nccc(N3CCC(SCCNS(=O)(=O)c4ccc5c(c4)NC(=O)CS5)C3)c2n1 (stereo not given)
inactive: growth inhibition [1] 17% | inhibition [2] 20% | inhibition [3] -5% | outcome [5] | outcome [6] | outcome [7] | outcome [8]
active: growth inhibition [4] 99%

Nc1c(Cl)cc(C(O)CNCCCCCCOCCc2ccc(O)cc2)cc1Cl (stereo not given)
active: growth inhibition [1] 97% | growth inhibition [4] 97%
inactive: inhibition [2] 13% | inhibition [3] -3% | outcome [5] | outcome [6] | outcome [7] | outcome [8]

Fc1ccc2nc(-c3ccc(-c4cccc(CN5CCCCC5)c4)cc3)[nH]c2c1
active: growth inhibition [1] 101% | growth inhibition [4] 100%
inactive: inhibition [2] 10% | inhibition [3] -6% | outcome [5] | outcome [6] | outcome [7] | outcome [8]

CC(C)N1CCN(C(CN2CCN(CCCOc3cccc(-c4ccccc4)c3)CC2)c2ccc(F)cc2)CC1 (stereo not given)
active: growth inhibition [1] 99% | inhibition [2] 100% | growth inhibition [4] 100%
inactive: inhibition [3] -2% | outcome [5] | outcome [6] | outcome [7] | outcome [8]

NC1=NC2(CCCCC2)N(OCCCCCCCCNc2nc(N)nc(N)n2)C(N)=N1
inactive: inhibition [2] 44% | inhibition [3] -5% | outcome [5] | outcome [6] | outcome [7] | outcome [8]
active: growth inhibition [1] 99% | growth inhibition [4] 96%

COc1cc(CNC[C@@H](O)[C@H](Cc2ccccc2)NC(=O)c2cc(C3CCCC3)cc(N3CCCCS3(=O)=O)c2)cc(OC)c1
active: growth inhibition [1] 96% | growth inhibition [4] 98%
inactive: inhibition [2] 16% | inhibition [3] 4% | outcome [5] | outcome [6] | outcome [7] | outcome [8]

COc1c(C2=CCN(CCCCNC(=O)c3ccc(-c4ccc(C#N)cc4)cc3)CC2)c(C)cc2c1C(C)(C)CCC2(C)C
active: growth inhibition [1] 88% | growth inhibition [4] 92%
inactive: inhibition [2] 18% | inhibition [3] -2% | outcome [5] | outcome [6] | outcome [7] | outcome [8]

O=S(=O)(NC1CCCCN(Cc2ccccc2O)C1)c1ccc(C(F)(F)F)cc1 (stereo not given)
active: growth inhibition [4] 84%
inactive: growth inhibition [1] 39% | inhibition [2] 1% | inhibition [3] 7% | outcome [5] | outcome [6] | outcome [7] | outcome [8]

C=CCOc1ccc(-c2c(C)[nH]c(C)c(Br)c2=O)cc1
inactive: inhibition [2] 5% | inhibition [3] -3% | outcome [5] | outcome [6] | outcome [7] | outcome [8]
active: growth inhibition [1] 96% | growth inhibition [4] 98%

Clc1ccc(-c2cc(-c3csc(Nc4ccncc4)n3)on2)cc1
inactive: inhibition [2] 1% | inhibition [3] 3% | outcome [5] | outcome [6] | outcome [7] | outcome [8]
active: growth inhibition [1] 99% | growth inhibition [4] 100%

O=C(c1cc(C(=O)Nc2ccccc2F)c(=O)n(-c2ccccc2F)c1)c1cc(Cl)ccc1O
active: growth inhibition [1] 80% | growth inhibition [4] 98%
inactive: inhibition [2] 2% | inhibition [3] 5% | outcome [5] | outcome [6] | outcome [7] | outcome [8]

CCNc1cc(C(=O)N[C@@H](Cc2ccc(Cl)cc2)[C@H](O)CNC2CCCCC2)cc(N2CCCCS2(=O)=O)c1
inactive: inhibition [2] 6% | inhibition [3] -1% | outcome [5] | outcome [6] | outcome [7] | outcome [8]
active: growth inhibition [1] 99% | growth inhibition [4] 98%

O=C(Nc1cccc(CN2CCCN(Cc3ccsc3)CC2)c1)c1ccc(Cl)c(Cl)c1
inactive: growth inhibition [1] 20% | inhibition [2] 36% | inhibition [3] 4% | outcome [5] | outcome [6] | outcome [7] | outcome [8]
active: growth inhibition [4] 98%

COc1ccccc1C(=O)Nc1ccc(Nc2nc(C)cc(N(C)C)n2)cc1
inactive: inhibition [2] 1% | inhibition [3] 3% | outcome [5] | outcome [6] | outcome [7] | outcome [8]
active: growth inhibition [1] 76% | growth inhibition [4] 100%

Cc1cccc2[nH]c(-c3ccc(-c4ccc(CNCc5ccc(CN)cc5)cc4)s3)nc12
active: growth inhibition [1] 85% | growth inhibition [4] 101%
inactive: inhibition [2] 4% | inhibition [3] -8% | outcome [5] | outcome [6] | outcome [7] | outcome [8]

C[C@@]12C[C@@H](Nc3nc(NCCc4ccc(O)cc4)nc(N4CCNCC4)n3)C[C@@H](C1)c1cccc(Cl)c1O2
inactive: growth inhibition [1] 47% | inhibition [3] 4% | outcome [5] | outcome [6] | outcome [7] | outcome [8]
active: inhibition [2] 92% | growth inhibition [4] 101%

CC(=O)OCCN1C(=O)c2ccc3c4c(ccc(c24)C1=O)C(=O)N(CCOC(C)=O)C3=O
active: growth inhibition [4] 94%
inactive: growth inhibition [1] 1% | inhibition [2] 2% | inhibition [3] 3% | outcome [5] | outcome [6] | outcome [7] | outcome [8]

Fc1ccc(C=NNc2ccnc3ccc(C(F)(F)F)cc23)cc1
inactive: growth inhibition [1] 6% | inhibition [2] 22% | inhibition [3] 4% | outcome [5] | outcome [6] | outcome [7] | outcome [8]
active: growth inhibition [4] 90%

O=C(NCCCCN1CCC(c2ccc3c(c2OCC(O)c2ccc(Cl)cc2)CCCC3)CC1)c1ccc(-c2ccc(C(F)(F)F)cc2)cc1 (stereo not given)
inactive: inhibition [3] -3% | outcome [5] | outcome [6] | outcome [7] | outcome [8]
active: growth inhibition [1] 67% | inhibition [2] 100% | growth inhibition [4] 89%

Cc1[nH]c(C)c(-c2ccc(OCc3ccc(OC(F)(F)F)cc3)nc2)c(=O)c1Cl
inactive: inhibition [2] 3% | inhibition [3] -3% | outcome [5] | outcome [6] | outcome [7] | outcome [8]
active: growth inhibition [1] 96% | growth inhibition [4] 98%

O=C(Nc1cccc(-c2cccc(-c3nc4ccc(F)cc4[nH]3)c2)c1)Nc1ccc2c(c1)OCO2
active: growth inhibition [4] 101%
inactive: growth inhibition [1] 49% | inhibition [2] 30% | inhibition [3] -4% | outcome [5] | outcome [6] | outcome [7] | outcome [8]
